# Results reported in article PMC5540273 (PLoS ONE, 2017).
# How the values were obtained:
# Conditions in all cases: concentration: 1 μM, replicates: in singlicate; n = 1
# ERK8 = tested on: T1, ERK8
# T1 construct: gene MAPK15
# ERN1 = tested on: ERN1
# FAK = tested on: T2, FAK
# T2 construct: gene PTK2
# FER = tested on: FER
# FES = tested on: FES
# FGFR1 = tested on: FGFR1
# FGFR2 = tested on: FGFR2
# FGFR3 = tested on: FGFR3
# FGFR4 = tested on: FGFR4
# FGR = tested on: FGR
# 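Also: KINOMEscan kinase panel screen.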
compound,measurement,setting,value
COC(=O)C(Cc1ccccc1)NC(=O)NC1CCN(c2ccnc(Nc3ccc(F)cc3)n2)C1 (stereo not shown) [GSK1379714],%Inh,ERK8,0%
same,%Inh,ERN1,0%
same,%Inh,FAK,0%
same,%Inh,FER,30%
same,%Inh,FES,0%
same,%Inh,FGFR1,0%
same,%Inh,FGFR2,51%
same,%Inh,FGFR3,26%
same,%Inh,FGFR4,0%
same,%Inh,FGR,0%
Cc1ccc(-c2nc(Nc3ccncc3)c3ccccc3n2)s1 [GSK189015],%Inh,ERK8,52%
same,%Inh,ERN1,22%
same,%Inh,FAK,27%
same,%Inh,FER,6%
same,%Inh,FES,19%
same,%Inh,FGFR1,15%
same,%Inh,FGFR2,30%
same,%Inh,FGFR3,28%
same,%Inh,FGFR4,5%
same,%Inh,FGR,22%
CCc1ccc(-c2ccc3c(c2)-c2n[nH]cc2S(=O)(=O)N3C)cc1,%Inh,ERK8,0%
same,%Inh,ERN1,0%
same,%Inh,FER,6%
same,%Inh,FES,2%
same,%Inh,FGFR1,6%
same,%Inh,FGFR2,0%
same,%Inh,FGFR3,0%
same,%Inh,FGFR4,0%
same,%Inh,FGR,9%
COc1ccc(Nc2nccc(N3CCC(NC(=O)C(C)c4ccc(Cl)cc4)CC3)n2)cc1 (stereo not shown) [GSK1379812],%Inh,ERK8,0%
same,%Inh,ERN1,0%
same,%Inh,FAK,0%
same,%Inh,FER,46%
same,%Inh,FES,19%
same,%Inh,FGFR1,0%
same,%Inh,FGFR2,0%
same,%Inh,FGFR3,30%
same,%Inh,FGFR4,4%
same,%Inh,FGR,5%
CNc1nc(-c2ccc3c(N)n[nH]c3c2)cc(N2C[C@@H](C(=O)NC3CCCCC3)OC[C@H]2C)n1 [GSK2375584],%Inh,ERK8,0%
same,%Inh,ERN1,0%
same,%Inh,FAK,0%
same,%Inh,FER,34%
same,%Inh,FES,0%
same,%Inh,FGFR1,13%
same,%Inh,FGFR2,27%
same,%Inh,FGFR3,27%
same,%Inh,FGFR4,7%
same,%Inh,FGR,17%
COc1ccc(Nc2nccc(N3CCC(NC(=O)C(C)c4ccc(Cl)cc4)C3)n2)cc1 (stereo not shown) [GSK1379735],%Inh,ERK8,44%
same,%Inh,ERN1,0%
same,%Inh,FAK,0%
same,%Inh,FER,28%
same,%Inh,FES,12%
same,%Inh,FGFR1,8%
same,%Inh,FGFR2,36%
same,%Inh,FGFR3,17%
same,%Inh,FGFR4,3%
same,%Inh,FGR,10%
COc1nccc(-c2c(-c3ccc(F)cc3)ncn2CCCN2CCOCC2)n1 [SB-282852],%Inh,ERK8,4%
same,%Inh,ERN1,16%
same,%Inh,FAK,0%
same,%Inh,FER,0%
same,%Inh,FES,0%
same,%Inh,FGFR1,46%
same,%Inh,FGFR2,0%
same,%Inh,FGFR3,0%
same,%Inh,FGFR4,0%
same,%Inh,FGR,1%
COc1ccc(CSc2nnc(-c3ccc4ncsc4c3)o2)cc1C(F)(F)F,%Inh,ERK8,57%
same,%Inh,ERN1,0%
same,%Inh,FAK,0%
same,%Inh,FER,0%
same,%Inh,FES,14%
same,%Inh,FGFR1,5%
same,%Inh,FGFR2,0%
same,%Inh,FGFR3,0%
same,%Inh,FGFR4,0%
same,%Inh,FGR,27%
COc1cccc(CNC(=O)NC2CCN(c3ccnc(Nc4ccc(F)cc4)n3)C2)c1 (stereo not shown) [GSK1379723],%Inh,ERK8,60%
same,%Inh,ERN1,4%
same,%Inh,FAK,0%
same,%Inh,FER,6%
same,%Inh,FES,0%
same,%Inh,FGFR1,0%
same,%Inh,FGFR2,3%
same,%Inh,FGFR3,15%
same,%Inh,FGFR4,10%
same,%Inh,FGR,8%
Cn1cncc1-c1cc2c(Nc3ccc(OCc4ccccc4)cc3)ncnc2cn1 [GW281179],%Inh,ERK8,0%
same,%Inh,ERN1,0%
same,%Inh,FAK,0%
same,%Inh,FER,14%
same,%Inh,FES,0%
same,%Inh,FGFR1,9%
same,%Inh,FGFR2,19%
same,%Inh,FGFR3,2%
same,%Inh,FGFR4,12%
same,%Inh,FGR,18%
Cc1ccc(NC(=O)Nc2ccc(Cl)c(C(F)(F)F)c2)cc1-c1ccc(C(=O)Nc2ccncc2)cc1 [GSK1398470],%Inh,ERK8,0%
same,%Inh,ERN1,25%
same,%Inh,FAK,0%
same,%Inh,FER,22%
same,%Inh,FES,15%
same,%Inh,FGFR1,0%
same,%Inh,FGFR2,12%
same,%Inh,FGFR3,23%
same,%Inh,FGFR4,11%
same,%Inh,FGR,19%
COc1cccc(C2=C(Nc3cc(Cl)c(O)c(Cl)c3)C(=O)NC2=O)c1 [SB-390767],%Inh,ERK8,37%
same,%Inh,ERN1,17%
same,%Inh,FAK,0%
same,%Inh,FER,0%
same,%Inh,FES,0%
same,%Inh,FGFR1,0%
same,%Inh,FGFR2,53%
same,%Inh,FGFR3,41%
same,%Inh,FGFR4,29%
same,%Inh,FGR,22%
Cc1ccc(NC(=O)Nc2ccccc2F)cc1-c1ccc(C(=O)Nc2ccncc2)cc1 [GSK1398477],%Inh,ERK8,0%
same,%Inh,ERN1,13%
same,%Inh,FAK,0%
same,%Inh,FER,16%
same,%Inh,FES,11%
same,%Inh,FGFR1,19%
same,%Inh,FGFR2,14%
same,%Inh,FGFR3,23%
same,%Inh,FGFR4,21%
same,%Inh,FGR,26%
c1ccc(-c2ccnc3[nH]ccc23)cc1 [SB-693578],%Inh,ERK8,0%
same,%Inh,ERN1,11%
same,%Inh,FAK,0%
same,%Inh,FER,0%
same,%Inh,FES,0%
same,%Inh,FGFR1,0%
same,%Inh,FGFR2,0%
same,%Inh,FGFR3,7%
same,%Inh,FGFR4,13%
same,%Inh,FGR,2%
Cc1c(Cn2c(C)c(C)n3c(=O)cc(N4CCOCC4)nc23)cccc1C(F)(F)F [GSK2328680],%Inh,ERK8,8%
same,%Inh,ERN1,9%
same,%Inh,FAK,0%
same,%Inh,FER,15%
same,%Inh,FES,0%
same,%Inh,FGFR1,0%
same,%Inh,FGFR2,41%
same,%Inh,FGFR3,6%
same,%Inh,FGFR4,0%
same,%Inh,FGR,20%
CSc1ccc(-c2nc3n(c2-c2ccncc2)CCC3)cc1 [SKF-105561],%Inh,ERK8,1%
same,%Inh,ERN1,0%
same,%Inh,FAK,0%
same,%Inh,FER,0%
same,%Inh,FES,28%
same,%Inh,FGFR1,1%
same,%Inh,FGFR2,0%
same,%Inh,FGFR3,0%
same,%Inh,FGFR4,0%
same,%Inh,FGR,25%
CCn1c(-c2ccccc2)nc2cnccc21 [SB-733416],%Inh,ERK8,23%
same,%Inh,ERN1,0%
same,%Inh,FAK,2%
same,%Inh,FER,18%
same,%Inh,FES,0%
same,%Inh,FGFR1,18%
same,%Inh,FGFR2,0%
same,%Inh,FGFR3,0%
same,%Inh,FGFR4,23%
same,%Inh,FGR,22%
